Records with an inconclusive call do not appear. Calls of active or inactive are those of the source. Unless noted, the call rests on the fitted dose curve; in most records, active means well fitted curve in the direction sought with a large enough effect; inconclusive means small, poorly fitted or top-dose-only effect, or another doubt; inactive means no such curve, though single readings can be large; an effect the other way counts as inactive or inconclusive.
Columns and labels:
[1] = Cytometric Cell-Based qHTS for Inhibitors of the mTORC1 Signaling Pathway in MEF (Tsc2-/-, p53-/-) Cells (AID 2660);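 further: Tsc2 and p53 null MEFs carrying empty vector with compound for 24 h; percent of cells above a phospho-rpS6 to PI ratio cutoff in each well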
How it was run: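 Percent of cells positive for normalized phospho-S6 staining is reported, with the cutoff set from rapamycin (7.5 nM) versus DMSO wells. Tsc2-/-, p53-/- MEFs received compound for 24 hrs.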

[2] = High Content Imaging Cell-Based qHTS for Inhibitors of the mTORC1 Signaling Pathway in MEF (Tsc2-/-, p53-/-) Cells (AID 2666); conditions: at 38.3 µM (top of the series);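 further: percent of cells scored positive for phospho-rpS6 Ser235/236 immunostaining by imaging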
How it was run: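 Inhibition of rpS6 phosphorylation is measured by immunofluorescence imaging in empty-vector Tsc2-/-, p53-/- mouse embryonic fibroblasts after 24 hrs compound exposure at 37 degree Celsius. Results are reported as % positive cells per well.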

[3] = High Content Imaging Cell-Based qHTS for Inhibitors of the mTORC1 Signaling Pathway in MEF Cells (AID 2667);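 further: Tsc2-/- p53-/- MEFs stably re-expressing wild-type Tsc2 exposed 24 h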
How it was run: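 Fixed-cell imaging of phospho-S6 (Ser235/236, Alexa-488) after 24 hrs of compound treatment at 37 degree Celsius. Signal was normalized to Hoechst, and thresholds from the highest and lowest wells split cells into % active versus % non-active.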

[4] = Cytometry Cell-Based qHTS for Inhibitors of the mTORC1 Signaling Pathway in MEF cells (AID 2668);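 further: Tsc2-/- p53-/- mouse embryonic fibroblasts stably re-expressing wild-type Tsc2; percent cells positive for phospho-rpS6 Ser235/236 relative to propidium iodide stain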
How it was run: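 MEFs (Tsc2-/-, p53-/- stably expressing WT Tsc2) treated 24 h at 37 degree Celsius, fixed, stained with Alexa-488 anti-phospho-rpS6 Ser235/236 and propidium iodide; Acumen laser scanning. Reported as % positive cells, phospho-S6 normalized to PI.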

[5] = molecular target: Tumor susceptibility gene 101 protein (Homo sapiens) (UniProt Q99816); assay: qHTS Validation Assay for Iinhibitors of HIV-1 Budding by Blocking the Interaction of PTAP/TSG101 (AID 485342; calls by dose curve)
Tumor susceptibility gene 101 protein (Homo sapiens), sequence (Q99816 whole entry, looked up, the tested form may be a part): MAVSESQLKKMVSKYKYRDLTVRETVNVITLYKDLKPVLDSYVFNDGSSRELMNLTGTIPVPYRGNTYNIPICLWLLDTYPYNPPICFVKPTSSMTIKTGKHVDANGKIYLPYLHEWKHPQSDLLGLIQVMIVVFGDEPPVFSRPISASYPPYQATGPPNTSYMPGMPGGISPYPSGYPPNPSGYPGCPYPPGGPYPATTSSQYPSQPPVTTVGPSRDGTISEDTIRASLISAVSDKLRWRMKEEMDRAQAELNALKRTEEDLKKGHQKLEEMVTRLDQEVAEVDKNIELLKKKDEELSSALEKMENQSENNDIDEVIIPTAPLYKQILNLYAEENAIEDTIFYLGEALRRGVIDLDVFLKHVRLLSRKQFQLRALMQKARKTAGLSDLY
How it was run: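 Tsg101 binding domain (10 uM) with FITC-labeled PTAP peptide (50 nM) in HEPES pH 7.5 buffer, 20 min at r.t. with compounds. Binding measured by fluorescence polarization.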

[6] = qHTS Validation Assay to Find Inhibitors of Chronic Active B-Cell Receptor Signaling (AID 485345; active means well fitted curve in the direction sought with a large enough effect in the main read-out, with a control signal flat, not every such curve was filed as active)
How it was run: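 TMD8 ABC-DLBCL cells with dox-inducible green luciferase–IκBα fusion and red native luciferase; compounds 46 uM–3 nM, 4 h at 37C with doxycycline in 0.5% FBS IMDM. Green/red ratio normalized to basal and 10 uM MG-132.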

[7] = molecular target: Beta-2 adrenergic receptor (Homo sapiens) (UniProt P07550); assay: qHTS validation assay of beta-arrestin-biased ligands of beta2-adrenergic receptor (AID 485366)
How it was run: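 Screening used a titration range of up to 46 microM in a beta-arrestin recruitment Tango luciferase assay. Cells in 1% FBS medium were treated 18 hr at 37 degrees C, and luminescence was normalized to %Activity.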

[8] = molecular target: Thioredoxin reductase 1, cytoplasmic (Rattus norvegicus) (UniProt O89049); assay: qHTS Assay for Substrates of Mammalian Selenoprotein Thioredoxin Reductase 1 (TrxR1) (AID 488772);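 further: a drop in NADPH fluorescence below the no-compound background marks a TrxR1 substrate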
Thioredoxin reductase 1, cytoplasmic (Rattus norvegicus), sequence (O89049 whole entry, looked up): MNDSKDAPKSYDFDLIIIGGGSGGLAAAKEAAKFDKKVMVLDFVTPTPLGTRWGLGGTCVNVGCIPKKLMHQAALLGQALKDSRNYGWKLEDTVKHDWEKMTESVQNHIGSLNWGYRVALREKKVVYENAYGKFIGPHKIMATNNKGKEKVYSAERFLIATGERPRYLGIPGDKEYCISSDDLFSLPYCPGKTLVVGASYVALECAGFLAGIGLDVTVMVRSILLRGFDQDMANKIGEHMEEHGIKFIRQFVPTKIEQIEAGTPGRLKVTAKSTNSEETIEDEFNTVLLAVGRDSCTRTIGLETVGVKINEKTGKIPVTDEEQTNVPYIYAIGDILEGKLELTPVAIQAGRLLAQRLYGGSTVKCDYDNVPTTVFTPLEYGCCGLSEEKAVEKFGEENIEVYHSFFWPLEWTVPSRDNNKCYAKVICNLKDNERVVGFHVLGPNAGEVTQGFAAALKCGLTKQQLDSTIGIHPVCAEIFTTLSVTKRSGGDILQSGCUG
How it was run: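 In this dual-purpose format, potential substrates are identified from the first fluorescence read after selenite addition, not from the 8-minute delta. Rat enzyme is preincubated with NADPH and then with compound at ~22 deg C.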

[9] = molecular target: Thioredoxin reductase 1, cytoplasmic (Rattus norvegicus) (UniProt O89049); assay: qHTS Assay for Inhibitors of Mammalian Selenoprotein Thioredoxin Reductase 1 (TrxR1) (AID 488773); conditions: Potency: inhibition; further: potency means the concentration at half of the fitted maximal effect; nearly all actives have a fitted effect of over 40% in size
How it was run: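 Inhibition is scored from the loss of NADPH fluorescence between first and last reads of an 8-min kinetic run. Selenite (400 uM) was the substrate, added after 15 min compound preincubation at room temperature.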

[10] = molecular target: M-phase phosphoprotein 8 (Homo sapiens) (UniProt Q99549); assay: qHTS Validation Assay for Inhibitors for MPP8 Chromodomain Interactions with Methylated Histone Tails (AID 488949); further: potency means the concentration at half of the fitted maximal effect; nearly all actives have a fitted effect of over 55% in size
How it was run: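 MPP8 (50 nM) was pre-bound to 50 nM biotinylated H3(1-18)K9me3 peptide in PBS pH 7.4 with 0.01% Tween-20. Compounds were then added for 30 min at room temperature, and complex disruption was read by AlphaScreen with streptavidin donor and nickel-chelate acceptor beads.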

[11] = molecular target: Chromobox protein homolog 1 (Homo sapiens) (UniProt P83916); assay: qHTS Validation Assay for Inhibitors of HP1-beta Chromodomain Interactions with Methylated Histone Tails (AID 488953); further: potency means the concentration at half of the fitted maximal effect; nearly all actives have a fitted effect of over 50% in size
Chromobox protein homolog 1 (Homo sapiens), sequence (P83916 whole entry, looked up): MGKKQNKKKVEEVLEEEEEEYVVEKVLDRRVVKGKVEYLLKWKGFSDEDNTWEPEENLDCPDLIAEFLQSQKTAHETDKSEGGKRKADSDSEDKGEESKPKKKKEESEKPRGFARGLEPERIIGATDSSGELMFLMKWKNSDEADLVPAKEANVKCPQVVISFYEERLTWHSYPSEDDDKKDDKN
How it was run: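 AlphaScreen proximity signal from streptavidin donor and nickel chelate acceptor beads (final 10 ug/mL) after 30 min dark incubation. Compounds had 30 min at room temperature with preformed complex of 50 nM HP1-beta and 50 nM b-H3(1-18)K9me3 in PBS pH 7.4 with 0.01% Tween-20.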

[12] = molecular target: Methanococcus maripaludis chaperonin (MmCpn) (UniProt Q6LX38); assay: High-Throughput Screening for Modulators of Cytosolic Chaperonin Activity: MmCpn Primary Screen (AID 488978);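 further: 50 nM MmCpn enzyme hydrolysing 30 µM ATP at 37 °C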
Methanococcus maripaludis chaperonin (MmCpn), sequence (Q6LX38 1-543): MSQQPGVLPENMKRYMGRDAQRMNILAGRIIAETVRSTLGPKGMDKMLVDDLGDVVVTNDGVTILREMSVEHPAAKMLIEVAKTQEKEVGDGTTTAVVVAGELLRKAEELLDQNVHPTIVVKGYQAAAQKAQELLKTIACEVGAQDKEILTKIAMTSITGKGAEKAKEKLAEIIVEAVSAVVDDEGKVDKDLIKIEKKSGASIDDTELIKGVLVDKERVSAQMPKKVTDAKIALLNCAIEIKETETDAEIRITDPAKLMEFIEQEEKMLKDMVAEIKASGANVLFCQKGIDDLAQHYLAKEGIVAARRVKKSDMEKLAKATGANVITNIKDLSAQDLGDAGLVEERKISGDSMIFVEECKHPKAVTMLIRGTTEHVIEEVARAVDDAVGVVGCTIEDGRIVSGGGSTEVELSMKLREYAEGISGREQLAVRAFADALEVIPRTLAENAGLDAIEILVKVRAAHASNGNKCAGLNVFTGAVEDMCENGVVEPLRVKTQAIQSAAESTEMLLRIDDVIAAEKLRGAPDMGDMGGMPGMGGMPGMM
How it was run: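 MmCpn at 50 nM final was preincubated 5 min at RT with compound. ATP was then added at 30 uM final for 10 min at 37 C. ADP formed was detected by Transcreener HTRF (665/590 nm).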

[13] = molecular target: D(1A) dopamine receptor (Homo sapiens) (UniProt P21728); assay: HTS Assay for Allosteric Agonists of the Human D1 Dopamine Receptor: Primary Screen for Agonists (AID 488981)
D(1A) dopamine receptor (Homo sapiens), sequence (P21728 whole entry, looked up): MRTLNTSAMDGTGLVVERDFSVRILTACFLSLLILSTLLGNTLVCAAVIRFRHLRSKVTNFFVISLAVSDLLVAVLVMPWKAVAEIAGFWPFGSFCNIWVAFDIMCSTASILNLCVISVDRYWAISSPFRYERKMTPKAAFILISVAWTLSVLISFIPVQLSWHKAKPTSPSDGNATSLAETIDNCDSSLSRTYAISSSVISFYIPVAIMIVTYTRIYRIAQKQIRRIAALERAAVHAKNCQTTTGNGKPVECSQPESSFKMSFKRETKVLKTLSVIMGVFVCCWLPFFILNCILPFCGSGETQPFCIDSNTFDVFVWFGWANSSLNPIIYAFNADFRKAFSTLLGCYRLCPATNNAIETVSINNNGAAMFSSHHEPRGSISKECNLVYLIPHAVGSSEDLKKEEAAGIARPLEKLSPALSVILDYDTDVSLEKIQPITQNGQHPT
How it was run: (§1)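 Tetracycline-induced HEK293 T-REx cells force-coupled to calcium signalling were incubated overnight at 30 C and dye-loaded at room temperature. Calcium flux over 180 s after compound addition flagged agonists; a further 180 s read after EC20 dopamine flagged potentiators.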

[14] = molecular target: D(1A) dopamine receptor (Homo sapiens) (UniProt P21728); assay: HTS Assay for Allosteric Agonists of the Human D1 Dopamine Receptor: Primary Screen for Potentiators (AID 488982)
How it was run: as §1

[15] = molecular target: D(1A) dopamine receptor (Homo sapiens) (UniProt P21728); assay: HTS Assay for Allosteric Agonists of the Human D1 Dopamine Receptor: Primary Screen for Antagonists (AID 488983);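 further: calcium flux response to an EC80 dopamine challenge measured with no-wash dye; nearly all actives have a fitted effect of over 65% in size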
How it was run: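 Calcium-flux read-out in inducible HEK293 T-REx cells expressing D1, dye-loaded 30–90 min at room temperature. Kinetic reads: 180 s after compound (agonist phase), then 180 s after an EC80 dopamine challenge.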

[16] = Validation screen for small molecules that induce genotoxicity in human embryonic kidney (HEK293T) cells expressing luciferase-tagged ELG1 (AID 493106)
How it was run: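 ELG1-luciferase reporter readout (ONE-Glo, 30 min, room temperature) after 16 hr compound treatment at 37 °C of HEK293T cells at 2,000 per well. Rising luminescence flags genotoxic stress.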

[17] = molecular target: ATPase family AAA domain-containing protein 5 (Homo sapiens) (UniProt Q96QE3); assay: Validation screen for small molecules that inhibit ELG1-dependent DNA repair in human embryonic kidney (HEK293T) cells expressing luciferase-tagged ELG1 (AID 493107);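 further: inhibitors lower the ELG1-luciferase luminescence signal; nearly all actives have a fitted effect of over 70% in size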
How it was run: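 Luciferase read-out, ONE-Glo, 30 min at room temperature, follows 16 h co-exposure at 37 C of compound and the DNA-damaging agent 5-fluorouridine. Cells: HEK293T with ELG1-luciferase fusion, 2,000 per well, DMSO as vehicle.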

[18] = molecular target: phosphoglycerate mutase (Leishmania major) (UniProt Q4Q090); assay: qHTS Validation Assay to Find Inhibitors of Phosphoglycerate Mutase (AID 504548);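 further: end-point luminescence from Kinase-GloPlus after the PGAM reaction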
How it was run: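 Inhibition of L. major PGAM was assessed by Kinase-GloPlus luminescence following a 45-minute room-temperature reaction with enzyme at 1.25nM final.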

[19] = molecular target: Ubiquitin carboxyl-terminal hydrolase 1 (Homo sapiens) (UniProt O94782); assay: Inhibitors of USP1/UAF1: Pilot qHTS (AID 504865);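 further: rhodamine fluorescence freed from ubiquitin-rhodamine substrate followed over time; top concentration of the series differs between compounds; nearly all actives have a fitted effect of over 35% in size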
Ubiquitin carboxyl-terminal hydrolase 1 (Homo sapiens), sequence (O94782 whole entry, looked up): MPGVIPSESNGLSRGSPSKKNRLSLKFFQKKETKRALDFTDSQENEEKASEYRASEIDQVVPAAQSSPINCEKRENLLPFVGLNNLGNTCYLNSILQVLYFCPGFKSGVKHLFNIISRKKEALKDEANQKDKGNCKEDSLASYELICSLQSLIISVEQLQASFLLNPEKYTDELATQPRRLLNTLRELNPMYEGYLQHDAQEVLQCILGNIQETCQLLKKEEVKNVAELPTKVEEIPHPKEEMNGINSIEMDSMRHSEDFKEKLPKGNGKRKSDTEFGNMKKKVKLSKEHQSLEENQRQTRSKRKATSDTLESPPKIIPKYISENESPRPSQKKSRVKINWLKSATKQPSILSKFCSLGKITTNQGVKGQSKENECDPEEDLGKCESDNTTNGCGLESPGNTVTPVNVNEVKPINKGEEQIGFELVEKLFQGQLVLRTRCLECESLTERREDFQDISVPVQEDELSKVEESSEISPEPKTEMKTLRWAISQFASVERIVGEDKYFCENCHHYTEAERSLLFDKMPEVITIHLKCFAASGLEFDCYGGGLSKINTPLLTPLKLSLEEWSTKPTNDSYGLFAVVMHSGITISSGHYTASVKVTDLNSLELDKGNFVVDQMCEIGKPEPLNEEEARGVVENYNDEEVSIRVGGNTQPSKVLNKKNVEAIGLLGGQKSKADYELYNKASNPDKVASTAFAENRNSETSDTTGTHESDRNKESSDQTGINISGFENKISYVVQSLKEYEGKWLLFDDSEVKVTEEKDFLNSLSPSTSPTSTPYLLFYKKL
How it was run: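 USP1/UAF1 complex at 1 nM preincubated 15 min at room temperature with compound, then Ub-Rho substrate added at 150 nM final. Fluorescence (480/540 nm) read kinetically in 50 mM HEPES pH 7.8, 0.5 mM EDTA, 1 mM TCEP, 0.1 mg/ml BSA, 0.01% Tween-20.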

[20] = NS1 protein of Zika virus - qHTS assay to identify small molecule inhibitors in human HEK 293 cells (AID 1347053); further: nearly all actives have a fitted effect of over 55% in size
How it was run: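 Compound-treated (1 h pre-infection) HEK 293 cells infected with ZIKV MR766, MOI = 0.5; after 24 h at 37 C, NS1 read by TR-FRET; data normalized to uninfected and infected controls.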

[21] = molecular target: T1, Tyrosine-protein phosphatase non-receptor type substrate 1 (Homo sapiens) + Leukocyte surface antigen CD47 (Homo sapiens) (UniProt P78324+Q08722); assay: CD47-SIRPalpha protein protein interaction - HTRF assay qHTS validation (AID 1347058; active means well fitted curve in the direction sought with a large enough effect in the signal ratio, not every such curve was filed as active; the % refers to the signal ratio)
T1 sequence (P78324 whole entry, looked up, the tested form may be a part): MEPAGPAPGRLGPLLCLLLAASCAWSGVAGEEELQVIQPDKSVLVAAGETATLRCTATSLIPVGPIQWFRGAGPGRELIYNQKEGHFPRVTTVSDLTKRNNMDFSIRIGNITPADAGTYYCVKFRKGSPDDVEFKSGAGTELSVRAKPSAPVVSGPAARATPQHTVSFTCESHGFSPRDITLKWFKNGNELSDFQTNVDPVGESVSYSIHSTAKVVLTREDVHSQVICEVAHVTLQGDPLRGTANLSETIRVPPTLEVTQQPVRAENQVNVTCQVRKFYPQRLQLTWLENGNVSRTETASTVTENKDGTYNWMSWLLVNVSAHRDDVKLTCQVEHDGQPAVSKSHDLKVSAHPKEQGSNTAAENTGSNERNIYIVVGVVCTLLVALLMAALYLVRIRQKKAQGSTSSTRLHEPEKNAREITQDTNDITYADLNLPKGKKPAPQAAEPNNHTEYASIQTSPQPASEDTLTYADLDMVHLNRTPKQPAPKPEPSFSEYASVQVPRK
T1 sequence (Q08722 whole entry, looked up, the tested form may be a part): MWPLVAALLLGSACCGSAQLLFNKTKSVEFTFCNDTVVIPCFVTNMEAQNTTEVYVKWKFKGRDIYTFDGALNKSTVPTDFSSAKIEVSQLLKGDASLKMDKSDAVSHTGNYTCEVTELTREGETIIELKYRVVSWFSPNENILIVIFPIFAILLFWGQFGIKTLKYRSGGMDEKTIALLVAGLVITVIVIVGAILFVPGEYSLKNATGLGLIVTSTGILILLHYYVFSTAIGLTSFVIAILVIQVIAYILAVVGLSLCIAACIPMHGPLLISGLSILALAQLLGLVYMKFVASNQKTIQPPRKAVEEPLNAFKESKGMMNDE
How it was run: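 Soluble extracellular domains (6His-CD47, Avi-tag-biotinylated SIRPalpha) in PBS pH 7.4 with 0.05% IGEPAL CA-630. Compounds were preincubated 30 min at RT with CD47 and anti-His-Eu, then SIRPalpha and SAV-XL665 were added. TR-FRET 665/615 ratio.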

[22] = molecular target: T1, Tyrosine-protein phosphatase non-receptor type substrate 1 (Homo sapiens) + Leukocyte surface antigen CD47 (Homo sapiens); assay: CD47-SIRPalpha protein protein interaction - Alpha assay qHTS validation (AID 1347059);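 further: bead proximity luminescence from CD47 binding SIRPalpha after compound preincubation with SIRPalpha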
How it was run: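 In PBS (pH 7.4) with 0.05% IGEPAL CA-630, compound is preincubated with biotin-Avi-SIRPalpha ectodomain before His-CD47 ectodomain and affinity beads are added. Light-protected room-temperature incubations; AlphaScreen readout.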

[23] = molecular target: N-terminal Xaa-Pro-Lys N-methyltransferase 1 (Homo sapiens) (UniProt Q9BV86); assay: qHTS Assay for Inhibitors of N-terminal methyltransferase 1 (NTMT1): LOPAC validation of the NTMT1 SAHH-coupled ThioGlo3 Assay (AID 1347143);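 further: SAH from peptide methylation measured as thiol fluorescence via SAHH coupling and ThioGlo3; potency means the concentration at half of the fitted maximal effect; nearly all actives have a fitted effect of over 70% in size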
N-terminal Xaa-Pro-Lys N-methyltransferase 1 (Homo sapiens), sequence (Q9BV86 whole entry, looked up): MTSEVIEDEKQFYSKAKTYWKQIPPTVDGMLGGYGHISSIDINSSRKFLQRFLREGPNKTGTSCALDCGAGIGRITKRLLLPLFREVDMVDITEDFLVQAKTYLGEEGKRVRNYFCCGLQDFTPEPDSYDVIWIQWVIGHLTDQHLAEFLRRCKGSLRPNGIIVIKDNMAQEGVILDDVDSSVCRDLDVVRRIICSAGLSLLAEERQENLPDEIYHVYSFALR
How it was run: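 In this qHTS pilot against the LOPAC set, 125nM NTMT1 met compounds tested at multiple concentrations, and fluorescence was normalized to background.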

[24] = system: Zika virus NS2B-NS3 protease (unlinked); assay: Optimization of GU AMC qHTS for Zika virus inhibitors: Unlinked NS2B-NS3 protease assay (AID 1347151); further: nearly all actives have a fitted effect of over 80% in size
How it was run: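 Noncovalent NS2B hydrophilic domain–NS3 protease complex (25 nM final) in 10 mM Tris-HCl pH 8.0, 0.01% Tween 20; AMC substrate, room temperature 15 min (~20% conversion); fluorescence change normalized, 4-parameter Hill fit.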

[25] = qHTS to identify inhibitors of the type 1 interferon - major histocompatibility complex class I in skeletal muscle: primary screen against the NCATS LOPAC collection (AID 1347405);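 further: lytic HiBiT luminescence reporting HLA-B protein level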
How it was run: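 After 24 h at 37 C with compounds (7-point, 1:4.3 dilutions, 46 uM top final) plus 4 ng/ml IFN-beta, luminescence from lytic HiBiT detection was measured. HLA-B*08:01 in C25cl48 myoblasts carried an endogenous C-terminal HiBiT tag; medium lacked dexamethasone.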

[26] = molecular target: Calcium and integrin-binding protein 1 (Homo sapiens) (UniProt Q99828); assay: Validation qHTS for Identification of Calcium Integrin Binding protein 1 (CIB1) Competitor (AID 1508618)
Calcium and integrin-binding protein 1 (Homo sapiens), sequence (Q99828 whole entry, looked up): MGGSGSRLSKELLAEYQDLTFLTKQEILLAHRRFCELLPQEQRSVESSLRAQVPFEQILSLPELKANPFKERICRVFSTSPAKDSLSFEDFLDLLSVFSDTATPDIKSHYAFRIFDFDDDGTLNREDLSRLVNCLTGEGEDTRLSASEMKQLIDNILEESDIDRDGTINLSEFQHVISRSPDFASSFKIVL
How it was run: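 In this qHTS validation, the LOPAC set (up to 114 uM) was tested for blocking CIB1 binding to a fluorescein-tagged alphaIIb peptide, with FP detection at 480/540 nm.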

[27] = molecular target: Metallo-beta-lactamase type 2 (Klebsiella pneumoniae) (UniProt C7C422); assay: qHTS to identify inhibitors of the New Delhi Metallo-beta-lactamase (NDM): assay validation screen against the NCATS LOPAC Collection (AID 1794843); further: potency means the concentration at half of the fitted maximal effect
Metallo-beta-lactamase type 2 (Klebsiella pneumoniae), sequence (C7C422 whole entry, looked up): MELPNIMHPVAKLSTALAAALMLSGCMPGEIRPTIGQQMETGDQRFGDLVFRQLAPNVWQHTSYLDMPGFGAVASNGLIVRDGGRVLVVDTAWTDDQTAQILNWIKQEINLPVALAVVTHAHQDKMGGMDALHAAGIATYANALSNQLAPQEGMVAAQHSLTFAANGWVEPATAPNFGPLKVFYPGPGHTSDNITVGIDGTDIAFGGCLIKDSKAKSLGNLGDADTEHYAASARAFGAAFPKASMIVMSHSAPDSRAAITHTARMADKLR
How it was run: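 Nitrocefin hydrolysis (50 uM substrate stock) by NDM-1, 2 nM final, was followed by 485 nm absorbance after compound preincubation; buffer was 50 mM HEPES pH 7.0, 1 uM ZnSO4, 0.01% Tween20.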

[28] = molecular target: Glutathione peroxidase 1 (Homo sapiens) (UniProt P07203); assay: Primary qHTS Assay for Inhibitors of Recombinant Selenoprotein Glutathione Peroxidase 1 (GPX1) (AID 1845191); further: nearly all actives have a fitted effect of over 65% in size
Glutathione peroxidase 1 (Homo sapiens), sequence (P07203 whole entry, looked up): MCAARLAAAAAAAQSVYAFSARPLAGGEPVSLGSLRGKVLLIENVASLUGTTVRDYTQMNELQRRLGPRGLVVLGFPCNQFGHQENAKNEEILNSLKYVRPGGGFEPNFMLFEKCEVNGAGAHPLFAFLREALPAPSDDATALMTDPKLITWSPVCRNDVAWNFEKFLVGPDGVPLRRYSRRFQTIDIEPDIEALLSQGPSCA
How it was run: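 GPX1 10 nM, GR 100 nM, GSH 1 mM, NADPH 0.5 mM, CHP 0.5 mM (final). 30-min cpd preincubation, RT. Ex340/Em450 read t=0, t=15 min.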

[29] = molecular target: Phospholipid hydroperoxide glutathione peroxidase GPX4 (Homo sapiens) (UniProt P36969); assay: Primary qHTS Assay for Inhibitors of Recombinant Selenoprotein Glutathione Peroxidase 4 (GPX4) (AID 1845192); conditions: outcome: dose series up to 50 µM unless noted; further: nearly all actives have a fitted effect of over 65% in size
Phospholipid hydroperoxide glutathione peroxidase GPX4 (Homo sapiens), sequence (P36969 whole entry, looked up): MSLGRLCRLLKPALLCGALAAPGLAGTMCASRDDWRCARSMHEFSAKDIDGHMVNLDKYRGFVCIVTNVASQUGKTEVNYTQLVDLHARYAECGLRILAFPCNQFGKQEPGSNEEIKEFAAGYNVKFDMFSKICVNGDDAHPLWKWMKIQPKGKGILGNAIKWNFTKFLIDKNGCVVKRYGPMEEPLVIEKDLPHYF
How it was run: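 qHTS, GR-coupled: GPX4 200 nM + cpd 30 min RT → GSH 1 mM, NADPH 0.5 mM, GR 100 nM → CHP 0.5 mM start; fluor 340/450 at t0 and t15 min; no-enzyme wells as control.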

Measured: Potency

N.N.O=C(O)C1(C(=O)O)CCC1.[Pt+2]
active: [9] 0.267 µM | [10] 3.77 µM | [11] 20 µM | [23] 12.6 µM | [27] 3.98 µM
inactive: all other assays above

Source: PubChem BioAssay (NCATS)
